# Data taken from PubChem BioAssay AID1259339 (Broad Institute, 2017).
# The source made the active and inactive calls.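 Rule for the calls: active = fitted AC50 no higher than ten times the top tested dose (cut at about 90 µM in these data); inconclusive = flat curve with 30 to 70% signal loss, or bad fit; inactive = AC50 beyond ten times the top dose.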
# Assay: AlphaLISA signal interference compounds, dose response, artefact control, biochemical, TruHit kit (AID 1259339)
# Details: TruHit alphaLISA kit signal interference counterscreen; series mostly up to 80 µM; activity change, negative = signal loss: at the top concentration
SMILES,"activity change, negative = signal loss",AC50
C=CCNc1ncnc2c1CCN(C(=O)c1ccc(CSC)o1)CC2,10.8% (inactive),–
NC(=O)C1(N2CCCCC2)CCN(c2ncc(NC(=O)c3ccc(F)cc3)cc2C(=O)O)CC1,-11.3% (inactive),–
Cc1ccc(N2NC(c3ccc(Br)cc3)=CCC2=O)cc1,–,66.7 µM (active)
CCOc1ccccc1NC(=O)N1CCCC(c2nccn2CCOC)C1 (centres undefined),-7.56% (inactive),–
O=C(Nc1nc(-c2ccco2)c(-c2ccco2)s1)c1ccco1,–,0.98 µM (active)
NC(=O)c1ccc(CN2C(=O)C3(CCNCC3)Nc3ccccc32)cc1,9.05% (inactive),–
O=C(CN1CCOC1=O)N1CCC2(CCC(=O)N(CCCn3ccnc3)C2)CC1,-4.31% (inactive),–
COCCC(=O)N1CCCC2(CCN(CCN3CCCC3)C2=O)C1 (centres undefined),15.8% (inactive),–
O=C(Nc1nc(-c2nc3ccccc3s2)cs1)c1ccco1,12.1% (inactive),–
CC(C)(C)c1ccc(-c2nc(C#N)c(NCc3ccncc3)o2)cc1,–,22.1 µM (active)
O=C(Nc1nnc(-c2ccco2)s1)c1ccccc1,12.7% (inactive),–
Cc1cnc(C)c(N2CCN(C(=O)[C@H]3CC[C@@H](N)C3)CC2)n1,-0.624% (inactive),–
NC(=O)C1(N2CCCCC2)CCN(c2ncc(NC(=O)c3ccc(Cl)cc3)cc2C(=O)O)CC1,–,81.9 µM (active)
COc1ccc(-c2ccc(CCC(=O)O)o2)cc1,-15.3% (inactive),–
O=C(Nc1nc(-c2ccco2)c(-c2ccco2)s1)C1CCC1,–,4.55 µM (active)
COc1c(C(=O)O)csc1Br,–,0.373 µM (active)
Cc1ccc2cc(CN(Cc3ccco3)S(C)(=O)=O)c(=O)[nH]c2c1,-3.12% (inactive),–
O=C(CCN1CCOCC1)c1ccc2c(c1)OCCO2,12.9% (inactive),–
NC(=O)C1(N2CCCCC2)CCN(c2ncc(NC(=O)c3cccs3)cc2C(=O)O)CC1,3.86% (inactive),–
